Active and inactive are the calls of the source.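 The calls were made as follows: active = visually confirmed hit in the image check and inhibition above 20%; inconclusive = visually confirmed hit but inhibition not above 20%; inactive = no visual hit in the image check.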
Test: inhibitors of E-selectin induction by TNFa, primary screen, imaging, HUVEC, immunofluorescence, MLSMR starter and 10KST1 sets (AID 487);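 as to inhibition: signal is fraction of cell area covered by stained E-selectin grains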;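 as to nuclei count: 100% = median nuclei count of all wells on the same plate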
Conditions: HUVEC TNFalpha-induced E-selectin immunofluorescence imaging, at 2 µM; inhibition: stronger effect = higher value; nuclei count: measured here: cell number, toxicity

Row | SMILES | inhibition | nuclei count
1 | Cn1cnc2cc(NC(=O)c3ccc(Cl)cc3)ccc21 | 3.1% (inactive) | 106%
2 | CC(=O)NCC(=O)N(Cc1ccco1)C1(C(=O)NC2CCCCC2)CCCCC1 | -9.3% (inactive) | 128%
3 | COc1ccc2[nH]c(=O)c(CN(Cc3cccs3)S(=O)(=O)c3cccc4nsnc34)cc2c1 | -68.8% (inactive) | 110%
4 | Cc1ccc2oc(=O)c3cnn(CC(=O)NCCC(C)C)c3c2c1 | -31.4% (inactive) | 104%
5 | CC12CCC(C(=O)N3CCCCC3)(CC1=O)C2(C)C (stereo not drawn) | -305% (inactive) | 126%
6 | CC1(C)CC(=O)C=C(Nc2ccc(OCC(F)(F)C(F)F)cc2)C1 | -43% (inactive) | 116%
7 | Cc1cc(C)cc(-n2nnc(C(=O)NCc3ccco3)c2N)c1 | -36.2% (inactive) | 107%
8 | CC(C)Oc1ccc(N2CC(C(=O)Nc3ccccc3F)CC2=O)cc1 (stereo not drawn) | -110% (inactive) | 128%
9 | O=C(Nc1nccs1)c1cccc(NC(=O)C2CC2)c1 | -19% (inactive) | 116%
10 | CCOc1ccccc1C(=O)Nc1nnc(CC)s1 | -6.2% (inactive) | 88%
11 | COc1ccc(C(=O)N2CCN(S(=O)(=O)c3cc(Cl)ccc3OC)CC2)cc1 | -74.2% (inactive) | 106%
12 | [N-]=[N+]=CC(=O)CC(c1ccccc1)N1C(=O)c2ccccc2C1=O (stereo not drawn) | -39.5% (inactive) | 115%
13 | O=C(O)c1c(Cl)c(Cl)c(Cl)c(Cl)c1C(=O)N1CCOCC1 | 12.7% (inactive) | 112%
14 | CCOc1ccccc1OCC(=O)NCc1ccco1 | -16.4% (inactive) | 92%
15 | CC1CCN(Cc2ccc(NC(=O)C3CCN(c4nnc(-n5cccc5)s4)CC3)cc2)CC1 | 44.3% (inactive) | 97.9%
16 | Cc1cc(Oc2ccc(Cl)cc2)nc(-c2ccccc2O)n1 | -13.1% (inactive) | 101%
17 | C=C(C)Cn1c(N2CCN(CC)CC2)nc2c1c(=O)[nH]c(=O)n2C | 12.3% (inactive) | 104%
18 | CCOCCc1nnc(NC(=O)c2ccc(OC)c(OC)c2)s1 | -94.6% (inactive) | 154%
19 | COc1cc(CN2CCN(C(=O)CC(C)C)CC2)cc(OC)c1O | -52.5% (inactive) | 90.3%
20 | c1ccc2c(c1)sc1nnnn12 | -109% (inactive) | 115%

Row | SMILES | inhibition | nuclei count
21 | COC(=O)c1cc(Br)c(=O)n(-c2ccc(OC)cc2)c1 | 25.8% (inactive) | 112%
22 | COc1cc(C(=O)N2CCC(NC(=O)C(Cc3ccc(C)cc3)NC(C)=O)CC2)cc(OC)c1OC (stereo not drawn) | 5.2% (inactive) | 127%
23 | Cc1ccccc1NS(=O)(=O)c1cc(S(C)(=O)=O)ccc1Cl | -43.9% (inactive) | 119%
24 | COc1ccccc1OCCOc1ccccc1/C=N/n1cnnc1 | -66.6% (inactive) | 103%
25 | CCc1nnc(NC(=O)CSc2nnc3scc(-c4ccc(C)cc4)n23)s1 | -5.3% (inactive) | 104%
26 | Cn1c(/C=N/n2cnnc2)nc2ccccc21 | -12.1% (inactive) | 123%
27 | CC1CN(C(=O)c2cc3cc(Cl)cc(Cl)c3oc2=O)CC(C)O1 (stereo not drawn) | -24.5% (inactive) | 100%
28 | C=CCOc1nc2c(c(=O)n(C)c(=O)n2C)n1C | 0.3% (inactive) | 119%
29 | CCOc1cccc(C(=O)N(Cc2ccco2)C2CCS(=O)(=O)C2)c1 (stereo not drawn) | -9.8% (inactive) | 110%
30 | Cn1c(COc2ccc(Cl)cc2)nnc1SCC(=O)NC1CCCCC1 | -90.6% (inactive) | 107%
31 | Cc1cccc2cc(COC(=O)C(C)(C)C)c(=O)[nH]c12 | 14.2% (inactive) | 89.1%
32 | Cc1cccc(-c2c3c(=O)n(C)c(=O)n(C)c3cn2-c2ccc(O)cc2)c1 | -49.7% (inactive) | 98.7%
33 | Cc1ccc(CN2C(=O)CCC2C(=O)NCCCN2CCC(C)CC2)cc1 (stereo not drawn) | 6.2% (inactive) | 77.7%
34 | Cc1cccc(Nc2nc(N)nc(CN3CCC(C(N)=O)CC3)n2)c1C | -35% (inactive) | 123%
35 | COc1cc(OC)nc(NC(=O)CSc2nc3ccccc3o2)n1 | -18.2% (inactive) | 107%
36 | CCCC(c1nnnn1Cc1ccc(OC)cc1)N1CCN(c2ccccc2OC)CC1 (stereo not drawn) | -14.7% (inactive) | 82.7%
37 | COc1cccc(N2CCN(Cc3nc(N)nc(Nc4ccccc4)n3)CC2)c1 | 44.7% (inactive) | 93.5%
38 | Cc1nc2ccc(Br)cn2c1NC(C)(C)C | -2.7% (inactive) | 102%
39 | O=C(Nc1ccc(Cl)c(C(F)(F)F)c1)N1CCCC(O)C1 (stereo not drawn) | -50.8% (inactive) | 107%

From PubChem BioAssay
